Consider 8 compounds from PubChem BioAssay (NCI).

About 83,000 compounds went through this panel and 20% of them were active in at least one assay; those are over-represented in the sample as a whole.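 Assay: single dose, 48 h. Readout: percent growth (0 = no net growth; negative = cell death). Active: <10.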 Unmarked numbers belong to inactive results. Active and inactive are the calls of the source.

Common to all, as to experiment: NCI-60 one-dose screen, 48 h (100 = growth as untreated, 0 = no growth, -100 = all killed)
Common to all, as to details: 10 µM unless noted

Assay [1] relates to SK-MEL-2 melanoma.
In assay [2] the test system is EKVX NSCLC.
Assay [3] concerns SN12C renal.
Assay [4] concerns UO-31 renal.
For assay [5], the system named is TK-10 renal.
Assay [6] concerns ACHN renal.
The test system of assay [7] is CAKI-1 renal.
The test system of assay [8] is A498 renal.
For assay [9], the system named is CCRF-CEM leukemia.
Assay [10] deals with MOLT-4 leukemia.
The subject of assay [11] is SR leukemia.
The subject of assay [12] is RPMI-8226 leukemia.
Assay [13] has as its system OVCAR-8 ovarian.
For assay [14], the system named is OVCAR-5 ovarian.
Assay [15] has as its system OVCAR-4 ovarian.
The test system of assay [16] is SK-OV-3 ovarian.
Assay [17] deals with IGROV1 ovarian.
Assay [18] has as its system OVCAR-3 ovarian.
In assay [19] the test system is HS 578T breast.
Assay [20] deals with NCI/ADR-RES ovarian.

Turning to `C[C@H](C(=O)N(CCc1ccc(Cl)c(Cl)c1)Cc1cncs1)[C@@H]1CC[C@H](C[C@H](C)n2cc(CN3CCC(c4ccc(Cl)cc4)CC3)nn2)O1`, the growth was 106% in assay [1]; 95.4% in [2]; 97.5% in [3]; 82.2% in assay [4]; 104% in [5]; 102% in assay [6]. The growth in assay [7] is 87.9%; in assay [8], 108%; in [9] it was 94.3%; in assay [10], -70% (active); in assay [11], -44.7% (active); in assay [12] it was 91.7%. For the same compound, the growth in assay [13] is 91%; in assay [14] it was 97%; in assay [15], 92.6%; in assay [16], 103%; in assay [17] it was 101%; in assay [18], 105%. Moreover, the growth is 98.7% in [19] and 105% in assay [20].

`CN(C)c1ccc(-c2ccc3c(c2)c(-c2ccccc2)nc(=O)n3C)cn1`: the growth in assay [1] is 26.8%; in assay [2] it was 69.6%; in assay [3], 42.6%; in [4], 42.3%; in [5] it was 56.4%; in [6], 49.9%. For the same compound, the growth in assay [7] is 34.7%; in assay [8] it was 25.8%; in assay [9], 13%; in assay [10] it was 29.9%; in assay [11], 16.7%; in [12] it was 2.69% (active). The growth in [13] was 54%; in [14], 53.2%; in assay [15], 74.6%; in assay [16], 38.6%; in assay [17], 49.1%; in assay [18], 13.1%. Moreover, the figures for the growth in assay [19] and in assay [20] were 41.2% and 27.2%, respectively.

For the compound `O=C1c2cccc3cccc(c23)C(=O)N1C/C=C/c1ccc2c3c(cccc13)C(=O)N(CCO)C2=O`, the growth in assay [1] is 90.7%; in [2] it was 91.5%; in assay [3] it was 75.7%; in assay [4] it was 48.1%; in [5], 98.7%; in assay [6] it was 34.1%. The growth in assay [7] is 63.1%; in [8] it was 74.7%; in assay [9] it was 83.3%; in assay [10] it was 80%; in [11], 67.1%; in [12], 74%. The growth was 69.6% in [13]; 79.2% in assay [14]; 40.1% in [15]; 72.3% in assay [16]; 78.7% in [17]; 87.9% in assay [18]. For the same compound, the growth is 61.6% in assay [19] and 80.2% in assay [20].

As to `CCN(CC)CCCN1C(=O)c2c(c(C)c3c(oc4ccc(OC)cc43)c2C)C1=O`, the growth was 108% in assay [1]; 105% in [2]; 100% in assay [3]; 64.5% in assay [4]; 110% in assay [5]; 42.8% in assay [6]. Further, the growth in assay [7] is 92.6%; in [8], 99.1%; in [9], 93.9%; in assay [10], 96.4%; in assay [11], 102%; in [12], 99.3%. The growth is 93.3% in assay [13]; 114% in assay [14]; 117% in assay [15]; 109% in assay [16]; 94.6% in assay [17]; 108% in [18]. Also, the growth in assay [19] is 99.2%; in assay [20] it was 95.7%.

Regarding `CS(=O)(=O)Nc1cc(-c2ccc3ncc(C#N)c(Nc4ccc(F)c(Cl)c4)c3c2)cnc1Cl`, the growth in [1] is -59.9% (active); in [2] it was -3.93% (active); in [3], 18.2%; in assay [4], -6.94% (active); in [5] it was -21.6% (active); in assay [6] it was 10.2%. The growth in assay [7] was 4.91% (active); in assay [8], -83.6% (active); in assay [9] it was 0.41% (active); in assay [10], -22.5% (active); in assay [11], -0.801% (active); in [12] it was -38.5% (active). Further, the growth in [13] is 4.09% (active); in assay [14], 6.33% (active); in assay [15], -6.46% (active); in assay [16], -25.7% (active); in assay [17], -16.4% (active); in assay [18], -19.3% (active). Besides, the results for the growth in assay [19] and in assay [20] were -17.7% (active) and 21.9%, respectively.

On to `CN1CCN(C(=O)C(C)(C)c2ccc(C(=O)Nc3cn4cc(-c5ccncc5)ccc4n3)cc2)CC1`, for which the growth in [1] was -26.7% (active); in assay [2], 17.9%; in assay [3], 15.6%; in assay [4], -23.7% (active); in assay [5] it was 0.354% (active); in assay [6], 2.6% (active). Besides, the growth in assay [7] was -5.37% (active); in assay [8] it was -63.2% (active); in assay [9], 16%; in assay [10] it was 11.3%; in assay [11], 11.8%; in assay [12], 10.7%. For the same compound, the growth in assay [13] was 14.6%; in assay [14] it was 18.3%; in assay [15], 2.83% (active); in assay [16], 9.33% (active); in assay [17] it was 6.72% (active); in [18] it was -37.4% (active). In addition, the growth in [19] was -6.52% (active); in assay [20], 21.1%.

`CCN(CC)CCCN1C(=O)c2c(c(C)c3c(oc4ccc(O)cc43)c2C)C1=O`: the growth in assay [1] was 94.7%; in assay [2] it was 101%; in assay [3], 63.4%; in assay [4], 63.7%; in assay [5] it was -27.4% (active); in assay [6] it was 25.9%. The growth in [7] is 82.4%; in [8] it was 94.8%; in [9] it was -19.7% (active); in assay [10], 83.2%; in [11], 19.1%; in assay [12], -15.7% (active). For the same compound, the growth in [13] is -31.8% (active); in [14], 103%; in assay [15], -35.5% (active); in assay [16], 109%; in [17], 75.2%; in [18], 55.7%. In addition, the growth is 81.2% in assay [19] and -62.9% (active) in [20].

With `Nc1[nH]c(=S)nc2oc(-c3ccccc3)c(-c3ccccc3)c12`, the growth in [1] was 101%; in assay [2], 98%; in assay [3], 97.5%; in assay [4], 86.9%; in [5], 114%; in assay [6] it was 101%. Besides, the growth was 109% in assay [7]; 90.8% in assay [8]; 119% in [9]; 107% in assay [10]; 93.8% in assay [11]; 99.8% in assay [12]. Moreover, the growth was 101% in assay [13]; 98.2% in assay [14]; 97.2% in assay [15]; 103% in [16]; 100% in assay [17]; 102% in assay [18]. Besides, the figures for the growth in assay [19] and in assay [20] were 91.1% and 98.9%, respectively.
